36 targets from the supplement of paper PMC10849652 can be followed below.

About 7,900 targets were measured; listed, in parts, are those with a hit and a random draw of the rest. About 0.6% of all pairs of compound and target were hits. Unmarked numbers belong to inactive results.

Sequence of UniProt P86791 (P86791 whole entry, looked up): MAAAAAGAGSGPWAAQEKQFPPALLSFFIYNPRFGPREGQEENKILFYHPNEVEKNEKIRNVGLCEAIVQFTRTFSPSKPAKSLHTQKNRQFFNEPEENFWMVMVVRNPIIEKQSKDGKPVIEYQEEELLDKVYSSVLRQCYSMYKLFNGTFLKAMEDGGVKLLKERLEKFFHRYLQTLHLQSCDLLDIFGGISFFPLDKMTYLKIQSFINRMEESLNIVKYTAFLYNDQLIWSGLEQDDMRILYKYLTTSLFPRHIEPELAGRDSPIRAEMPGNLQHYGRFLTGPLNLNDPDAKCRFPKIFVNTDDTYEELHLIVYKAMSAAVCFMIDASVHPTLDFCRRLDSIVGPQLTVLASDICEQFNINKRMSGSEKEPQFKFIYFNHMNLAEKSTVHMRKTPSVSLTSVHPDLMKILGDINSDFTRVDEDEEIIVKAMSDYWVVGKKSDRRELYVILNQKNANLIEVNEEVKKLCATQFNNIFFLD
Sequence of UniProt Q8NHZ8 (Q8NHZ8 whole entry, looked up): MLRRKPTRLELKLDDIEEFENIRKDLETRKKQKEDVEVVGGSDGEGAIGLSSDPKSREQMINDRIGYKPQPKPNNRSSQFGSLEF
Sequence of UniProt Q96LT7 (Q96LT7 whole entry, looked up): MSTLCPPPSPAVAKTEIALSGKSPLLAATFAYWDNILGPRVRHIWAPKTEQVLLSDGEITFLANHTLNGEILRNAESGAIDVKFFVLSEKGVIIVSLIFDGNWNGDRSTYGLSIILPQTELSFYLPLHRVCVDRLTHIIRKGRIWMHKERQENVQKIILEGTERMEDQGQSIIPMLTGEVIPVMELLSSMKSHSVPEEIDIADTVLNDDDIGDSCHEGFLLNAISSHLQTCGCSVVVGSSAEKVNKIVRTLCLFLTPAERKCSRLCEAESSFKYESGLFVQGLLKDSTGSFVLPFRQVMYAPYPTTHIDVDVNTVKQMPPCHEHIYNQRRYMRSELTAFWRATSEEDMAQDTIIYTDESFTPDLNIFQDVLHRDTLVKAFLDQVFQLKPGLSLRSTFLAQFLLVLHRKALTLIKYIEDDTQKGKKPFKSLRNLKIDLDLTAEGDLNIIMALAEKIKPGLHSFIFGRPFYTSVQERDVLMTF
Sequence of UniProt Q99653 (Q99653 whole entry, looked up): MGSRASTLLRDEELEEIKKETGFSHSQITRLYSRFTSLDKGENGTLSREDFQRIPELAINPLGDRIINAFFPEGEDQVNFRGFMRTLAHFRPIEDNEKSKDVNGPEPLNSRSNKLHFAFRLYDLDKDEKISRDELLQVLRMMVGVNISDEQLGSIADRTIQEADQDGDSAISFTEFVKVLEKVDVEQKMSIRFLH
Sequence of UniProt Q9UNS2 (Q9UNS2 whole entry, looked up): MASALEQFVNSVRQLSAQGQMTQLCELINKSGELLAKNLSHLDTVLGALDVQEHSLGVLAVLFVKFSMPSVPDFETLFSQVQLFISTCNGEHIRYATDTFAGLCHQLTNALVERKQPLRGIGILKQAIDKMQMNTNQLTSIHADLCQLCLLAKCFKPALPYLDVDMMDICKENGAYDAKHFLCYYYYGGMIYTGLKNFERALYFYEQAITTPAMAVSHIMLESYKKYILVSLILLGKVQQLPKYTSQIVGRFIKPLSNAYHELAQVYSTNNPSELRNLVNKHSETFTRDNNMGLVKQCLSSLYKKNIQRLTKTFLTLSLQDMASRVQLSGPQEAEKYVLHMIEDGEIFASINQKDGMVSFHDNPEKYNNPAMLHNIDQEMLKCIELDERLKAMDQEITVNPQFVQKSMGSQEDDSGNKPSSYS
Sequence of UniProt P68400 (P68400 whole entry, looked up): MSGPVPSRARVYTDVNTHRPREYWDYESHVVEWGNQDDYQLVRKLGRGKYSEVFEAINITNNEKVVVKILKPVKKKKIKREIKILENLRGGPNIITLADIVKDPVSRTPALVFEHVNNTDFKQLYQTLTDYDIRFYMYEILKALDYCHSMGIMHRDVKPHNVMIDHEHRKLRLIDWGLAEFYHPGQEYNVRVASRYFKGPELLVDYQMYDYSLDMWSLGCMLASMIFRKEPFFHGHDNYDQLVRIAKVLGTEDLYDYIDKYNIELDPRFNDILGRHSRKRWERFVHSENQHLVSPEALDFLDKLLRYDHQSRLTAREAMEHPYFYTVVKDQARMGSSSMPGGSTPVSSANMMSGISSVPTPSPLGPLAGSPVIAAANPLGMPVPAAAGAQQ
Sequence of UniProt Q9Y3X0 (Q9Y3X0 whole entry, looked up): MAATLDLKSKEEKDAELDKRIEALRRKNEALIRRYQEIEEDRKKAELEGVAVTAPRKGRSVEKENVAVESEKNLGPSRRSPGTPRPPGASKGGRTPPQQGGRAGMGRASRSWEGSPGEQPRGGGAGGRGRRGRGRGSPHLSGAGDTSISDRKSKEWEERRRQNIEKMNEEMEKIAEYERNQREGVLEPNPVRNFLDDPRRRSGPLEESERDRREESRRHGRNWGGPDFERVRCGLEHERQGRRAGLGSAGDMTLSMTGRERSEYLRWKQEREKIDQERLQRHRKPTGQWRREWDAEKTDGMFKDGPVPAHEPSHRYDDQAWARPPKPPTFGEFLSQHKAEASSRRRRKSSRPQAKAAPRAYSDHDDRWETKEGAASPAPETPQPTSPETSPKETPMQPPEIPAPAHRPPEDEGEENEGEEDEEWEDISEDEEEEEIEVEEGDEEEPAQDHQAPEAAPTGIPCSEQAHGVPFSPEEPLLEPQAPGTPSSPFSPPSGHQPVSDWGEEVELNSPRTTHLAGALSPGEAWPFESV
Sequence of UniProt P46108 (P46108 whole entry, looked up): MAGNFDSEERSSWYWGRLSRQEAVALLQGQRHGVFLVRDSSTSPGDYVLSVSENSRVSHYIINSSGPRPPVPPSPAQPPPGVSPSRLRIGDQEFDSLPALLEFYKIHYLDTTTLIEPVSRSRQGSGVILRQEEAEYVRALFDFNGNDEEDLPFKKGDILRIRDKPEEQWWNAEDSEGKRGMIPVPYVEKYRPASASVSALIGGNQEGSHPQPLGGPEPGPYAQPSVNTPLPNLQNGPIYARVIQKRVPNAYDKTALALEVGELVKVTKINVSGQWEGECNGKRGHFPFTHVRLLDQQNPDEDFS
Sequence of UniProt P41240 (P41240 whole entry, looked up): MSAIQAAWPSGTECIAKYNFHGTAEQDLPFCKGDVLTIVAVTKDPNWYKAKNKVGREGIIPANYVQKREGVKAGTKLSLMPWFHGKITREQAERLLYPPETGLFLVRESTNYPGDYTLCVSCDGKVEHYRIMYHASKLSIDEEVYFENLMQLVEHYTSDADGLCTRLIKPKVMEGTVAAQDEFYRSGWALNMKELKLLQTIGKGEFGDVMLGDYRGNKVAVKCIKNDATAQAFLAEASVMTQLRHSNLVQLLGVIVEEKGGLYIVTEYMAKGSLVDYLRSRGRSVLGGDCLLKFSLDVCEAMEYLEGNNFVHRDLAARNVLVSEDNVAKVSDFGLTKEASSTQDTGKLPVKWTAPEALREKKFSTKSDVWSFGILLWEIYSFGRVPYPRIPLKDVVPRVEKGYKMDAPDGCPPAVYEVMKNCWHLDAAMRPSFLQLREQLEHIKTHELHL
Sequence of UniProt Q96CF2 (Q96CF2 whole entry, looked up): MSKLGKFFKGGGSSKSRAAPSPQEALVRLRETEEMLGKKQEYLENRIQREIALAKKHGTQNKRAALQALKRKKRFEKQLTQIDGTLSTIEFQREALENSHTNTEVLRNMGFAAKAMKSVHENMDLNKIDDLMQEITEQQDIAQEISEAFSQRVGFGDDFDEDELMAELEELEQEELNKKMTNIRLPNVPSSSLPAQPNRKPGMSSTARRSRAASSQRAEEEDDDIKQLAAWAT
Sequence of UniProt Q5T6V5 (Q5T6V5 whole entry, looked up): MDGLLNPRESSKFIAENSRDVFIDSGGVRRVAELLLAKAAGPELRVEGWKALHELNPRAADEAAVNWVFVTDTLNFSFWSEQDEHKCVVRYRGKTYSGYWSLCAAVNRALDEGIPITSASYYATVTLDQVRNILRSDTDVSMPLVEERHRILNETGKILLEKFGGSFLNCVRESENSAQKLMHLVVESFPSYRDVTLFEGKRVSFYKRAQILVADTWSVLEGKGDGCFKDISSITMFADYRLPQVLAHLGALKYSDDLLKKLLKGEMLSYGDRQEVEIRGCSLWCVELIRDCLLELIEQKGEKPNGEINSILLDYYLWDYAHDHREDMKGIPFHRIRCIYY
Sequence of UniProt P60033 (P60033 whole entry, looked up): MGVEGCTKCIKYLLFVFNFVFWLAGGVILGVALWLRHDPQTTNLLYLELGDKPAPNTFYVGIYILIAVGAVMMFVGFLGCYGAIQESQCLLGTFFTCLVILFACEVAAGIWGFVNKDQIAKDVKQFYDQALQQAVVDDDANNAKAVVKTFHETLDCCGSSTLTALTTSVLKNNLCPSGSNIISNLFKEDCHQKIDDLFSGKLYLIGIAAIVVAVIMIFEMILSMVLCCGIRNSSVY
Sequence of UniProt P14635 (P14635 whole entry, looked up): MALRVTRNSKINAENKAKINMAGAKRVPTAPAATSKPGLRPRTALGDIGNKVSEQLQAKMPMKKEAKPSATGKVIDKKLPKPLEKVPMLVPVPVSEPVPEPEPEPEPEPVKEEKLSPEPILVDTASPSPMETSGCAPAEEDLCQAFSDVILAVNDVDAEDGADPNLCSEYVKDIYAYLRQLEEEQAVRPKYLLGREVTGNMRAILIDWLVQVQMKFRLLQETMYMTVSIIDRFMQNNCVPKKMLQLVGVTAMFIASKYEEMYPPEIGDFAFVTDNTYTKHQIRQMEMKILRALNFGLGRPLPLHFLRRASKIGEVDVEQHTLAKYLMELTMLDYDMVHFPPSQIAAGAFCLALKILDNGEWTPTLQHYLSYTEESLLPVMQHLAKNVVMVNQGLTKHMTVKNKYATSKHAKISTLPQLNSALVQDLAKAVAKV
Sequence of UniProt P21964 (P21964 whole entry, looked up): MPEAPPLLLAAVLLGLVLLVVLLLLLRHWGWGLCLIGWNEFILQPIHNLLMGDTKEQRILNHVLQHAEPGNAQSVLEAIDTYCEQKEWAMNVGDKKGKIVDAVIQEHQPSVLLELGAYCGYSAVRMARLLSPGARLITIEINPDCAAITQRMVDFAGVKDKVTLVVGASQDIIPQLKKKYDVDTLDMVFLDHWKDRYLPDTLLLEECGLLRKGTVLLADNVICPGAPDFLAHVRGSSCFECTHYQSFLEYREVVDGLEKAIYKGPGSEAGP

Compound in the assay: COc1cccc2cc(-c3nc([C@H]4CC[C@H](C(=O)O)CC4)n4ncnc(N)c34)[nH]c12
In words: log2 fold change, soluble protein after heating vs DMSO (PISA); higher = thermal stabilisation; K562 cells, 10 uM, 30 min; active = over 0.2 and 3.5 SD of the protein, either way, in both replicates (recomputed). In outline: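 Values are thermal stability changes relative to control samples and are taken from duplicates. They are stated as log2 fold changes. Before quantification by TMTpro 16plex LC-MS/MS with equalised channel sums, K562 cells at 2×10^6 cells/mL were treated with 10 μM compound for 30 min, heated in aliquots for 3 min across 48°C-58°C, pooled, extracted in PBS with 0.5% NP-40 at 4°C, and centrifuged at 21,000xg for 90 min to give the soluble supernatant.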
With CHP1 (UniProt Q99653), the log2 fold change was -0.02.
For the target CES2 isoform 4 (UniProt O00748), the log2 fold change is -0.145.
The same measure for CPT2 (UniProt P23786): -0.005; for CNN2 (UniProt Q99439): -0.065.
With CBX5 (UniProt P45973) the figure was 0.022; with CNOT4 isoform 6 (UniProt O95628), -0.012.
As for CD55 isoform 7 (UniProt P08174), the log2 fold change was -0.136.
CPT1A (UniProt P50416): the log2 fold change was -0.151.
The same measure for CD81 (UniProt P60033): 0.052; for CRK (UniProt P46108): 0.025.
With CSK (UniProt P41240) the figure was -0.049; with CELF2 isoform 3 (UniProt O95319), -0.006; with CDK5RAP3 isoform 4 (UniProt Q96JB5), 0.004.
With CSNK2A2 (UniProt P19784) the figure was 0.033; with CCZ1 (UniProt P86791), 0.018; with CBR1 (UniProt P16152), 0.028.
As for CHAMP1 (UniProt Q96JM3), the log2 fold change is 0.022.
In the case of CHMP4C (UniProt Q96CF2), the log2 fold change is 0.02.
With CBS (UniProt P35520) the figure was 0.011; with COX15 (UniProt Q7KZN9), 0.052.
CDAN1 (UniProt Q8IWY9): the log2 fold change was 0.185.
With CDC26 (UniProt Q8NHZ8) the figure was -0.017.
With COPS3 (UniProt Q9UNS2), the log2 fold change was 0.052.
With CALCOCO2 isoform 4 (UniProt Q13137) the figure was -0.08; with CASP10 isoform 4 (UniProt Q92851), -0.128.
The same measure for C9orf72 (UniProt Q96LT7): -0.062.
CSNK2A1 (UniProt P68400): the log2 fold change was 0.066.
Consider CCNB1 (UniProt P14635), for which the log2 fold change is 0.017.
The same measure for CHCHD1 (UniProt Q96BP2): 0.161; for CERT isoform 3 (UniProt Q9Y5P4): -0.004.
With CCDC9 (UniProt Q9Y3X0), the log2 fold change is -0.021.
With CAMKK2 (UniProt Q96RR4) the figure was 0.015; with COMT (UniProt P21964), 0.004.
The same measure for CCNK isoform 4 (UniProt O75909): 0.024.
With CDC42BPA isoform 6 (UniProt Q5VT25) the figure was -0.027; with C9orf64 (UniProt Q5T6V5), -0.022.
